PostGolgi yeast: growth inhibition of a yeast mutant, post-Golgi transport screen. AID 739. inhibition, % at 10 µM. 0.9% of 98,000 active. post-Golgi transport phenotypic cell assay;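 also: yeast cells grown in 1536-well plates; yeast grown about 18 h at 30C before absorbance read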
PostGolgi ctrl: growth of the yeast control strain, post-Golgi counter-screen; efflux-deficient yeast background strain, growth absorbance A615, 16 h; inhibition, % at 10 µM; 5% of 98,000 active; AID 738
Cav32 inh: blocks human Cav3.2 T-type calcium channel; Cav3.2-expressing cells, Fluo-4 calcium fluorescence FDSS; active compounds read low; B-score at 10 µM; 4% of 100,000 active; O95180;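 active = single-dose well whose peak fluorescence ratio is a statistical outlier from its plate by either plate-standardised score or position-corrected B-score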
Pyk2 oligo antag: Pyk2 (human) oligomerization antagonism. Q14289. Q293 cells, Pyk2 FERM NanoBiT luminescence; active compounds read low. z-score (the deposit names both 25 µM and 10 µM). 0.83% of 99,000 active;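 active = Z-score of -3 or lower, scaled per plate to the spread of control and sample wells; inactive = z-score above -3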;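 also: negative z-score means lost luminescence so less FERM oligomerization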
Target sequence (Q14289 whole entry, looked up): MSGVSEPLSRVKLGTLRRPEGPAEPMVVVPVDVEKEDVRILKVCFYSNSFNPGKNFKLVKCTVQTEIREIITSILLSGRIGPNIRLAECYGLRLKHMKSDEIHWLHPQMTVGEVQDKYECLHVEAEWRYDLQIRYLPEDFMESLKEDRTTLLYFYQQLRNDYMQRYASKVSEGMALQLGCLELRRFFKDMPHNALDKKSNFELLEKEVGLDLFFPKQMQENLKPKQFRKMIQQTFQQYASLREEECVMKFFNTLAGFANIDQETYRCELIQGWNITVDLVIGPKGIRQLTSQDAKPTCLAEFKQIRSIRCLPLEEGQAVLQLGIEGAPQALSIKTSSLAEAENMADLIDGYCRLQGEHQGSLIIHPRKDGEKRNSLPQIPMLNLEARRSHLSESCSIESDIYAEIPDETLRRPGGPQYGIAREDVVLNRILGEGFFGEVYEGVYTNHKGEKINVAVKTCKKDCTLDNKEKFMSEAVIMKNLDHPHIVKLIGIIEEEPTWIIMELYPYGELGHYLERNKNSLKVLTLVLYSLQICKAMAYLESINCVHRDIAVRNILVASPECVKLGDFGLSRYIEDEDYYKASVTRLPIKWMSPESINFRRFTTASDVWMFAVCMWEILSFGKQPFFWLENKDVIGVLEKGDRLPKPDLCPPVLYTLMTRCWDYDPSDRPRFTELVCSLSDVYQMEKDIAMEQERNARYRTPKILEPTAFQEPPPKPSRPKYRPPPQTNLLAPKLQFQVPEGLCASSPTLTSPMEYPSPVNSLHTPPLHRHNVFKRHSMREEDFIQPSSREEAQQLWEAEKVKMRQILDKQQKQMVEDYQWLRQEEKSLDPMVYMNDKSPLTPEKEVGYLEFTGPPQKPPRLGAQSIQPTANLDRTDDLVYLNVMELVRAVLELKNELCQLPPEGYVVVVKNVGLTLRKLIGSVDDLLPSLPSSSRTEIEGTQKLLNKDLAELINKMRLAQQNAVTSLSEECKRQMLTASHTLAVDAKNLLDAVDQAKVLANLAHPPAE
* hit, by the source's call; . = no result shown. Hits are enriched below; roughly 8% of the tested compounds scored in any of these assays. Rule as the data show it, unless noted: active = inhibition above about 30%; inactive = the rest.

SMILES | PostGolgi yeast | PostGolgi ctrl | Cav32 inh | Pyk2 oligo antag
CCCCCOc1ccc(CN2CCOCC2)cc1Cl | 95.4* | 55.3* | . | 0.4
COc1ccc(NC(=O)COC(=O)c2ccc(N3CCCC3=O)cc2)cc1OC | 12.1 | 11.1 | -11.7* | -0.4
Cc1cc(N)n2ncc(-c3cccc(Br)c3)c2n1 | 0.5 | 33.1* | -1.04 | -1.35
CC(C)Oc1ccc(/C=N/NC(=O)C(CSCc2ccccc2)NC(=O)c2ccc([N+](=O)[O-])cc2)cc1 (stereo not given) | . | . | -7.37* | 0.64
O=C(CCCc1ccccc1)Nc1cccnc1 | -1.6 | 1.2 | -0.00143 | 0.61
CCOC(=O)Cc1csc(NC(=O)CC)n1 | -2.3 | 6.0 | -0.394 | 1.16
CCN(CC)CCNc1nc2cc(OC)c(OC)cc2c2nc(-c3ccccc3)nn12 | 2.2 | 6.8 | 0.0138 | 0.7
O=C(COc1ccccc1)Nc1cccc2c1CCCC2 | 4.6 | -5.6 | -2.68 | 1.58
CC12CC(NC(=O)N1c1cccc(C(=O)NCc3ccccc3)c1)c1ccccc1O2 (stereo not given) | -6.7 | 0.6 | . | .
COc1cc2c3nnc(-c4ccc(F)cc4)c-3cn(Cc3ccccc3)c2cc1OC | 2.0 | 13.0 | . | .
O=C(c1cnn2c1NC(c1ccco1)CC2C(F)(F)F)N1CCN(c2cccc(Cl)c2)CC1 (stereo not given) | 1.4 | 65.3* | -4.21* | 0.03
Cc1cccc(-n2c(O)c(C=NCCCN3CCOCC3)c3ccccc3c2=O)c1 | -10.3 | 15.9 | 1.1 | 0.37
Cc1ccc(-c2nc(SCC(=O)NCC3CCCO3)c(-c3ccccc3)[nH]2)cc1 (stereo not given) | . | . | 0.515 | .
CCCNC(=O)NC(=O)CSc1nc2cc(C(=O)OC)ccc2c(=O)n1-c1ccccc1 | 18.4 | 3.0 | 0.654 | -3.15*
COc1cccc(-c2nc(CS(=O)(=O)CC(=O)NCCC(C)C)c(C)o2)c1 | 3.9 | 10.4 | -3.13 | .
Cc1ccc(/C(O)=C2/C(=O)C(=O)N(CCN3CCOCC3)C2c2cccs2)cc1 (stereo not given) | -4.0 | 24.6 | . | -0.1
O=C(Nc1ccc(Cl)cc1)C1=Cc2cc(Cl)ccc2OC1 | -2.3 | 19.3 | 0.579 | 2.01
CC(C)(C)c1ccc(C(=O)Nc2cccc3c(=O)[nH][nH]c(=O)c23)cc1 | . | . | . | -0.56
CCCCCc1ccc(-c2ccc(=O)[nH]n2)cc1 | -6.0 | 30.7* | . | -0.71
CCOC(=O)c1c(-c2ccc(C)c(C)c2)csc1NC(=O)C1CC=CCC1C(=O)O (stereo not given) | -1.6 | 33.3* | . | 1.16
CC(C)c1ccc(C2C3CSCC=C3C(C#N)=C(N)C2(C#N)C#N)cc1 (stereo not given) | 74.5* | -1.8 | -2.34 | .
CN(C)c1ccc(/C=C(\C#N)C(=O)Nc2nc3c(s2)CCN(Cc2ccccc2)C3)cc1 | . | 4.2 | -3.97* | -1.31
Cc1ccccc1Nc1nc(N)nc(CN(C)c2ccccc2)n1 | -8.4 | 3.9 | -0.969 | 0.6
Cn1c(NC(=O)c2cc(-c3ccc4c(c3)OCO4)nc3ccccc23)cc(=O)n(C)c1=O | -1.8 | 7.5 | . | -3.96*
Cc1ccc(CNC(=O)c2ccc(Cn3nc(C)c(Cl)c3C)o2)cc1 | 104.3* | 100.5* | -4.67* | -0.29
SMILES | PostGolgi yeast | PostGolgi ctrl | Cav32 inh | Pyk2 oligo antag
CC1CCN(CCCn2c(=S)[nH]c3ccc(N4CCOCC4)cc3c2=O)CC1 | 1.6 | -0.1 | -4.66* | -0.96
COc1ccc(OCCSc2ncccn2)cc1 | -4.3 | 32.8* | -1.22 | 2.25
COc1cc(S(=O)(=O)NCC2OCCc3ccccc32)ccc1-n1cnnn1 (stereo not given) | 4.4 | -5.6 | -0.309 | 0.15
O=C(CC1(O)C(=O)Nc2ccccc21)c1ccccc1 (stereo not given) | 0.5 | -0.3 | 0.0422 | .
Clc1ccc(-c2n[nH]c3c2CCC3)cc1Cl | 101.0* | 69.2* | -0.931 | -0.34
Cc1ccccc1N(C(=O)Cn1nnc2ccccc21)C(C(=O)NCc1ccco1)c1ccncc1 (stereo not given) | 0.7 | 19.3 | 1.26 | 0.42
Cc1ccc(C2CN(c3ccccc3)CC2C(=O)c2ccc(F)cc2)cc1 (stereo not given) | -15.2 | 3.7 | . | -0.68
COc1ccc(-c2nc3c(c(=O)n(C)c(=O)n3C)n2CC2CC(c3ccccc3)=NO2)cc1OC (stereo not given) | . | . | 3.4* | -0.27
O=S1(=O)C=C(Sc2nc3ccccc3s2)c2ccccc21 | 88.7* | 31.3* | 1.69 | .
CC12CC(NC(=O)N1CCc1ccccc1)c1cc(Cl)ccc1O2 (stereo not given) | -0.2 | 7.4 | -0.585 | -0.72
Cc1cc(NC(=O)CCSc2nc(-c3ccco3)cc(C(F)(F)F)n2)no1 | -3.1 | 7.1 | -2.07 | 0.73
Cn1cccc1Cc1nnc(SCC(=O)Nc2cccc(Cl)c2)n1-c1ccc(F)cc1 | 0.3 | 13.3 | -10.2* | .
Cc1ccc(C2=NC(C)(C)N=C2SCC(=O)Nc2ccc(Cl)cc2)cc1 | 12.8 | 34.5* | -4.71* | -0.25
Cc1sc(NC(=O)c2ccco2)c(C(c2cccnc2)N2CCN(C)CC2)c1C (stereo not given) | -3.9 | 15.4 | 1.07 | -0.25
Cc1ccc(S(=O)(=O)N2CCOCC2)cc1C(=O)OCC(=O)N1c2ccccc2NC(=O)C1(C)C | -4.6 | 7.1 | 0.73 | .
O=C(CN1CCOCCOCCN(CC(=O)Nc2ccccc2)CCOCC1)Nc1ccccc1 | 30.0* | 2.2 | -0.073 | 1.13
O=C(c1ccc(C#Cc2ccccc2)o1)N1CCN(c2ccccn2)CC1 | -1.1 | 41.5* | -0.769 | -1.96
Cc1cc(NC(=O)COC(=O)CSCc2ccc(Cl)c(Cl)c2)no1 | -3.3 | 7.6 | -0.533 | 1.6
CCN(C(=O)CSc1nc2cc(C(=O)OC)ccc2c(=O)n1Cc1ccco1)c1cccc(C)c1 | -0.8 | 7.8 | -4.29* | -2.31
O=C1C2C3C=CC(C3)C2C(=O)N1/N=C/c1cn(Cc2ccccc2)c2ccccc12 (stereo not given) | 5.5 | 32.5* | . | -0.54
O=C(CSc1nc2ccccc2[nH]1)NCc1ccco1 | -0.5 | 7.7 | 0.56 | 0.39
Cc1ccc(S(=O)(=O)N2CCCC(NC(=O)N3CCN(c4ccccc4)CC3)C2)cc1 (stereo not given) | -6.0 | 2.1 | -4.43* | -0.42
COCC(=O)Nc1cccc(C(F)(F)F)c1 | -1.6 | -0.1 | 0.011 | 0.43
N#CC1(c2nc3ccccc3[nH]2)CC1c1ccc2c(c1)OCO2 (stereo not given) | 10.2 | -8.9 | 0.0135 | -0.51
COC(=O)C1=C(Nc2ccc(C)cc2)C=C(C)C(C(=O)OC)C1c1cccc(OC)c1 (stereo not given) | . | . | -3.9* | -1.04
SMILES | PostGolgi yeast | PostGolgi ctrl | Cav32 inh | Pyk2 oligo antag
COc1cccc(N/C(SCc2ccccc2F)=C(/C#N)C(=O)NCc2cccs2)c1 | . | . | . | -0.59
Cc1noc(C)c1CSc1nc2ccccc2c(=O)n1-c1ccc(F)cc1F | 3.4 | 55.2* | . | -1.39
N=c1nc(N)nc2n1NC(c1ccc(F)cc1)=CS2 | 99.4* | -9.8 | 0.383 | -0.51
COc1ccc(Nc2nc3ccccc3nc2NS(=O)(=O)c2cccs2)cc1 | 6.1 | 35.5* | -2.58 | -1.47
CCCCn1c(=O)[nH]c(=O)c2c1nc(-c1ccsc1)n2Cc1ccccc1 | -5.6 | 30.7* | -0.744 | -3.09*
CC(C)c1ccc(CN2CCC(C(=O)NCc3cccnc3)CC2)cc1 | 1.9 | 4.0 | 0.774 | 0.08
CCOc1ccc(OCCSc2nc3ccccc3[nH]2)cc1 | . | . | -0.815 | -0.48
